Laboratory results from PubChem BioAssay.
Calls of active or inactive are those of the source.

Assays:
[1] = tested on: PRMT1 (protein arginine N-methyltransferase 1); assay: small molecules binding arginine methyltransferase PRMT1 – biochemical, small-molecule microarray, 635 nm fluorescence, primary screen (AID 1088); conditions: higher = more signal;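 also: binding of Prmt1 protein to compounds spotted on small-molecule microarray slides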
[2] = growth effects on S. cerevisiae YJM789 – YJM789 clinical isolate, OD600, 24 h, basal, primary screen (AID 1089); conditions: higher = more signal, called active from +8 up or from −8 down;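 also: growth of clinical yeast isolate S. cerevisiae YJM 789 seeded 1000 cells per well; test concentration not given here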
[3] = S. pombe growth modifiers, basal conditions – strain 972, OD600, 24 h, no modulator, primary screen (AID 1090);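 also: basal condition with compound alone and no growth modifier present; test concentration not given here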; conditions: S. pombe 972 growth, higher = more signal, called active from +8 up or from −8 down
[4] = budding yeast growth modifiers under rapamycin – strain BY4716, OD600, 96 h, primary screen (AID 1091); also: test concentration not given here; conditions: S. cerevisiae BY4716 + rapamycin, higher = more signal, called active from +8 up or from −8 down
[5] = target: Torsin-1A-interacting protein 2 (Homo sapiens) (UniProt Q8NFQ8); assay: small molecules binding lysate-expressed LULL1 – cell lysate, human LULL1 lysate, 635/667 nm fluorescence, primary screen (AID 1092); conditions: small-molecule microarray, hLULL1 lysate binding, 635 nm fluorescence; higher = more signal;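 also: probe is lysate of COS7 cells overexpressing human LULL1; score merges per-feature 667 nm fluorescence with signal-to-noise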
Chain of Torsin-1A-interacting protein 2 (Homo sapiens) (Q8NFQ8 whole entry, looked up): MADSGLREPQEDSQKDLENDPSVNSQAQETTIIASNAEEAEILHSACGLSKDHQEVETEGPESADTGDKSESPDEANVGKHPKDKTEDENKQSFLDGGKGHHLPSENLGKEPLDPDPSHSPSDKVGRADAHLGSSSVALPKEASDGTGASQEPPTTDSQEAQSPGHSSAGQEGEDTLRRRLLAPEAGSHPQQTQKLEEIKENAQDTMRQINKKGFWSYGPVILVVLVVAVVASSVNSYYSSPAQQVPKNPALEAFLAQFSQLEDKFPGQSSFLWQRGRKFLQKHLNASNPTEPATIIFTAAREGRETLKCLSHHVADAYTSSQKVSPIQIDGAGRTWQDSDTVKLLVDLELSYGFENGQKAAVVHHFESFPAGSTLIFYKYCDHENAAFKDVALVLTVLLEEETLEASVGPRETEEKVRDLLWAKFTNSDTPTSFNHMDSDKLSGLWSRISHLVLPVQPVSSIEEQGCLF

[6] = optical density change of DRC41 E. coli – strain DRC41, OD650, 24 h, E. coli filamentation project, primary screen (AID 1093);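 also: MC1000 strain lacking acrAB efflux and sulA so SOS filamentation is blocked; test concentration not given here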; conditions: E. coli DRC41 growth, higher = more signal, called active from +8 up or from −8 down
[7] = probe aLefty2 binding to arrayed compounds – biochemical, biotinylated probe, 635/667 nm fluorescence, primary screen (AID 1094); conditions: small-molecule microarray, higher = more signal;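 also: score merges spot fluorescence near 667 nm with spot signal-to-noise ratio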
[8] = tested on: Noggin (protein binding on small-molecule microarray); assay: small molecules binding Noggin protein – biochemical, 635/667 nm fluorescence, primary screen (AID 1095); conditions: 635 nm fluorescence, higher = more signal;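 also: score merges 667 nm feature fluorescence with signal to noise over triplicate slides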
[9] = target: Neurogenic locus notch homolog protein 3 (Homo sapiens) (UniProt Q9UM47); assay: small molecules binding NOTCH3 protein – biochemical, 635/667 nm fluorescence, primary screen (AID 1096); conditions: small-molecule microarray, 635 nm fluorescence, higher = more signal
Chain of Neurogenic locus notch homolog protein 3 (Homo sapiens) (Q9UM47 whole entry, looked up): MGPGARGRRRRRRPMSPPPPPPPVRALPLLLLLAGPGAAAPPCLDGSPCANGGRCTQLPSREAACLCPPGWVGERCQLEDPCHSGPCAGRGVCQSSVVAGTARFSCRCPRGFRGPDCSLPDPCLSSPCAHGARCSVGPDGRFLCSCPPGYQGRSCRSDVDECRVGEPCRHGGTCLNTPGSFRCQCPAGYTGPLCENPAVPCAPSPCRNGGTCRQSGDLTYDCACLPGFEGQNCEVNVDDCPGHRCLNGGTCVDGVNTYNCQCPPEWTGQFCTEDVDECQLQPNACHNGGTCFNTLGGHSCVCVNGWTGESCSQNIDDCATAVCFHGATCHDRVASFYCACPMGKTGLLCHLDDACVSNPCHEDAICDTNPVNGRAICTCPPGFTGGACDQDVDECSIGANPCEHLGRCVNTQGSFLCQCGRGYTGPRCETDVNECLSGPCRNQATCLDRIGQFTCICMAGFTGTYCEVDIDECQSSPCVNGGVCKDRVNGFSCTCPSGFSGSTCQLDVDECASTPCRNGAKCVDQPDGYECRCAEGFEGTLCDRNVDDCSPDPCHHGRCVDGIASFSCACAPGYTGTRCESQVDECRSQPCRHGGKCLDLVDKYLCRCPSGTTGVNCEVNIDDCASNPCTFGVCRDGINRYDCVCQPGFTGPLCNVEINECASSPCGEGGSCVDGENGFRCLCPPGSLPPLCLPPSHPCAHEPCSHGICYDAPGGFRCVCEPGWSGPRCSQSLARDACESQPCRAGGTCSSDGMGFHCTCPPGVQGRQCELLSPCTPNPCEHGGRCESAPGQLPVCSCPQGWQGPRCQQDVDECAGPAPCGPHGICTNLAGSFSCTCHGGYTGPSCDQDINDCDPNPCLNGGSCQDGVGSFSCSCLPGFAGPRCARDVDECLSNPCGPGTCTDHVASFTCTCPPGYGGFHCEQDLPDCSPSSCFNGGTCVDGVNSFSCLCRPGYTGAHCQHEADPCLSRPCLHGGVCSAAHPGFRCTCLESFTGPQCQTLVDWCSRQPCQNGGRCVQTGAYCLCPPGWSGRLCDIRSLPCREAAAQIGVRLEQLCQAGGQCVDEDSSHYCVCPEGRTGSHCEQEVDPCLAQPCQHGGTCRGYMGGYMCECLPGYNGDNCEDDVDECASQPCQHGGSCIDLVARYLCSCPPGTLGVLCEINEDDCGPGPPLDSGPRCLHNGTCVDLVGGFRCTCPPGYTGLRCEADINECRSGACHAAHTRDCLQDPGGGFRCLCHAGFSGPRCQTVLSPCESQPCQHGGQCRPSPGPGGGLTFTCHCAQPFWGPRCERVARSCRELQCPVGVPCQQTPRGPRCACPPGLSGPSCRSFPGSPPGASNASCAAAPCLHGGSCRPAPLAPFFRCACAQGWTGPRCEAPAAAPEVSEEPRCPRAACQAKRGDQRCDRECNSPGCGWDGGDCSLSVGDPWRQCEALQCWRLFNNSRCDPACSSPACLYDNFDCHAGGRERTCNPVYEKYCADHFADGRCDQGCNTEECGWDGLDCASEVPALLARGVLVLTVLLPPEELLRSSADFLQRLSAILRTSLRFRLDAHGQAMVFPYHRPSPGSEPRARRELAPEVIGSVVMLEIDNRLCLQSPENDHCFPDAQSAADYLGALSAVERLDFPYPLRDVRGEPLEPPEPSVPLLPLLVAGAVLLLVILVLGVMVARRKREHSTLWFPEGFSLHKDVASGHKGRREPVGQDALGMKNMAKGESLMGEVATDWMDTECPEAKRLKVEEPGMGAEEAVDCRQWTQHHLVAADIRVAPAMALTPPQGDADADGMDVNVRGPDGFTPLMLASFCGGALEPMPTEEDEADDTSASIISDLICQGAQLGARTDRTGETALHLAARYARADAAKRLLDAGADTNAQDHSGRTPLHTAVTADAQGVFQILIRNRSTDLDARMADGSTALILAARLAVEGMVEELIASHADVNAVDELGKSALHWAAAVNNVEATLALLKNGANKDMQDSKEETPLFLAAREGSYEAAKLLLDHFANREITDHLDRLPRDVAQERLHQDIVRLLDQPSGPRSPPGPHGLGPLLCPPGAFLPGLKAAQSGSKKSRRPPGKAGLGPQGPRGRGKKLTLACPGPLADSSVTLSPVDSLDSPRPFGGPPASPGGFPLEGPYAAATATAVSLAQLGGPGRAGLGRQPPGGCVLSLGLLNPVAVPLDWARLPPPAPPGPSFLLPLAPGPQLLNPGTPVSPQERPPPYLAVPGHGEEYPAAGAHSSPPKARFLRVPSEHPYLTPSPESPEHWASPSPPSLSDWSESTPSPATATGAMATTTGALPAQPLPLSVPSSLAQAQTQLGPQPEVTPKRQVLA

[10] = probe aEGFR binding to arrayed compounds – biochemical, biotinylated probe, 635/667 nm fluorescence, primary screen (AID 1097); conditions: small-molecule microarray, higher = more signal;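 also: probe is a biotinylated anti-EGFR antibody binding compounds printed on slides; score combines fluorescence near 667 nm and signal to noise of each spot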

Compound | composite z-score [1] | z-score [2] | z-score [3] | z-score [4] | composite z-score [5] | z-score [6] | composite z-score [7] | composite z-score [8] | composite z-score [9] | composite z-score [10]
COC(=O)[C@@]1(Cc2ccc(F)cc2)[C@H]2c3cc(C(=O)N4CCCC4)n(Cc4ccc(OC(F)(F)F)cc4)c3C[C@H]2CN1C(=O)c1ccccc1 | -1.08 | 0.646 (inactive) | 0.693 (inactive) | -0.16 (inactive) | 2.1 | -1.01 (inactive) | -0.0238 | -1.2 | -1.23 | -0.0472
COc1cc2c(cc1O)C(C)N(Cc1sc3ccccc3c1Cl)CC2 (stereo not given) | -0.77 | 0.173 (inactive) | -12.3 (active) | -1.6 (inactive) | -0.0038 | 0.566 (inactive) | 0.107 | -0.417 | -0.88 | -0.2
COCCCNC(=O)[C@@]1(CCC(=O)OC(C)(C)C)N=C(c2ccc(OCCCO)cc2)O[C@H]1c1ccccc1 | 1.53 | 0.241 (inactive) | -0.629 (inactive) | 0.0716 (inactive) | 3.51 | 1.25 (inactive) | 0.0296 | 1.56 | 0.275 | 0.0682
COCCOC(=O)N1C(=O)[C@@]2(c3cc(C#CC4=CCCCC4)ccc31)[C@H](c1ccc(O)cc1)N1[C@H](c3ccccc3)[C@H](c3ccccc3)OC(=O)[C@H]1[C@@H]2C(=O)N1CCc2cc(OC)c(OC)cc2C1 | 1.15 | 0.793 (inactive) | 0.244 (inactive) | 0.543 (inactive) | 2.56 | 0.0512 (inactive) | 0.0113 | 0.286 | 0.399 | -0.0065
C=CCC(OC(C)=O)[C@@H]1[C@@H](N(Cc2ccc(-c3ccccc3)cc2)C(=O)Cc2ccc(OC)cc2)c2cc(OCCCO)ccc2N1C(=O)c1ccc2ccccc2c1 (stereo not given in full) | 0.238 | -0.675 (inactive) | 0.121 (inactive) | -0.193 (inactive) | 0.622 | -0.584 (inactive) | -0.154 | 0.138 | 0.0678 | -0.17
C=C(C(=O)CC[C@H](OC(=O)c1ccccc1-c1ccccc1C(=O)O)c1ccc(OCCO)cc1)C(C)C | 1.51 | -1.2 (inactive) | -0.788 (inactive) | -1.28 (inactive) | 3.04 | 0.438 (inactive) | -0.135 | 0.779 | 0.241 | 0.0675
CC(C)N1C(=O)[C@@]2(Cc3ccccc31)c1ccccc1C(=O)N(Cc1ccccc1C(F)(F)F)[C@H]2c1ccc(CO)cc1 | 1.31 | -0.0493 (inactive) | -0.706 (inactive) | -1.81 (inactive) | 2.23 | -0.569 (inactive) | -0.269 | 0.841 | 0.99 | 0.116
CC(C)(C)OC(=O)CC[C@@]1(C(N)=O)N=C(c2ccc(OCCCO)cc2)O[C@@H]1c1ccccc1CN=[N+]=[N-] | -0.319 | 0.689 (inactive) | -0.477 (inactive) | -0.132 (inactive) | 2.86 | 0.035 (inactive) | 0.669 | 0.324 | 0.851 | 0.756
COC(=O)[C@@]1(Cc2ccc(F)cc2)[C@H]2c3cc(C(=O)N(C)C)n(Cc4ccsc4Br)c3C[C@H]2CN1C(=O)c1ccccc1 | -0.291 | 0.232 (inactive) | 0.168 (inactive) | 1.37 (inactive) | 3.64 | -1.32 (inactive) | 1.38 | -0.322 | 1.08 | 1.06
CC(C)C[C@@H]1NC(=O)[C@H]2C[C@@H](C(=O)O)[C@@H](c3cccc(OCCO)c3)N2C1=O | 0.779 | 0.395 (inactive) | -0.907 (inactive) | -0.529 (inactive) | 2.06 | 0.767 (inactive) | 0.276 | 0.492 | 0.632 | 0.0588
CN1C(=O)C2C=CC(C(O)c3ccc(I)cc3)N(N(c3ccccc3)c3ccccc3)C2C1=O (stereo not given) | 0.364 | 0.413 (inactive) | 1.38 (inactive) | 1.45 (inactive) | 0.155 | -1.07 (inactive) | 0.17 | -0.569 | -0.239 | -0.0903
C=CCN1C(=O)[C@]2(O[C@H](CCO)[C@@H]([Si](C)(C)c3ccc(OC)cc3)[C@@H]2C)c2cc(N3C(=O)c4ccccc4Oc4ccccc43)ccc21 | 1.41 | 0.922 (inactive) | 0.729 (inactive) | 35.6 (active) | 2.13 | 0.77 (inactive) | -0.0658 | 0.458 | 0.803 | -0.115
COC(=O)[C@@]1(Cc2ccc(F)cc2)[C@H]2c3cc(C(=O)N(C)C)n(CCF)c3C[C@H]2CN1C(=O)c1ccccc1 | -0.0162 | -2.02 (inactive) | 0.287 (inactive) | -0.318 (inactive) | 2.35 | 1.25 (inactive) | 0.265 | 0.104 | -0.0282 | -0.0896
COCCOC(=O)N1C(=O)[C@@]2(c3cc(C#CCNC(N)=O)ccc31)[C@H](C(=O)N1CCN(c3ncccn3)CC1)[C@H]1C(=O)O[C@H](c3ccccc3)[C@H](c3ccccc3)N1[C@@H]2c1ccc(O)cc1 | -0.479 | -0.357 (inactive) | -0.562 (inactive) | 0.0816 (inactive) | 1.37 | -0.324 (inactive) | -0.547 | -1.27 | -0.637 | -0.384
